# From PubChem BioAssay AID1376 (SRMLSC, 2008)
# About 530 (0.24%) of roughly 220,000 compounds were called active. The list comes from a sample in which actives are over-represented; it also holds similar structures and randomly drawn compounds. Potency and affinity values are given separately. Values without a mark were called inactive. No stated cut-off is given here; in the data, active means inhibition above about 13%; inconclusive means no clear call, values can overlap the other calls; inactive means below that.
# Molecular target: Bifunctional protein GlmU (Mycobacterium tuberculosis (strain ATCC 25618 / H37Rv)) (UniProt P9WMN3)
# Test: inhibition of mycobacterial GlmU enzyme – biochemical, glucosamine-1-phosphate acetyltransferase (AID 1376);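 further: 0% = complete reaction with vehicle and 100% = reaction without substrate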
# Conditions: M. tuberculosis GlmU acetyltransferase enzyme assay; stronger effect = higher value;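 tested at 30 µM in the primary screen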
# Bifunctional protein GlmU (Mycobacterium tuberculosis (strain ATCC 25618 / H37Rv)), sequence (P9WMN3 whole entry, looked up): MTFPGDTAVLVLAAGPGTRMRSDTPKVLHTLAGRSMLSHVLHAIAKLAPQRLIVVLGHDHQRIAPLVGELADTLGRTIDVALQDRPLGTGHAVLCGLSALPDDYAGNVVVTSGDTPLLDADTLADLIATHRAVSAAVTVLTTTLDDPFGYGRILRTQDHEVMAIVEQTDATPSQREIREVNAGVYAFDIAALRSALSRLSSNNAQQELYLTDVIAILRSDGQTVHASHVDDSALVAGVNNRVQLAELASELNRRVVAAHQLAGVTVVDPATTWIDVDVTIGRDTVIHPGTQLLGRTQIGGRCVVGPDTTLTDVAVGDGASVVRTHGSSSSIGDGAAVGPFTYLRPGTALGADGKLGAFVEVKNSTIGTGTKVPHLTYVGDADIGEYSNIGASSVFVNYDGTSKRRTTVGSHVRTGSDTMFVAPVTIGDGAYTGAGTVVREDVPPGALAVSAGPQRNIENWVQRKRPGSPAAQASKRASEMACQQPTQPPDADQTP
row,Structure (SMILES),inhibition
1,COCCn1c(SCC(=O)c2[nH]c(C)c(C(C)=O)c2C)nc2ccccc21,3.37%
2,CC(C)(C)C1CCC(=NNC(=O)CC(=O)NCc2ccccc2)CC1 (configuration not stated),0.32%
3,O=C(Nc1ccccc1Br)C1CCN(C(=O)Cc2ccccc2)CC1,-6.58%
4,Nc1c(C(=O)O)ccc2c1C(=O)c1ccccc1C2=O,5.83%
5,CC(C)Oc1ccc(C(=O)N2CCCC2C(=O)O)cc1 (configuration not stated),1.48%
6,CCc1ccccc1NC(=O)c1ccc(CN2CCC(Cc3ccccc3)CC2)cc1,3.49%
7,CCN1CCN(CCC2Oc3cc([N+](=O)[O-])ccc3NC2=O)CC1 (configuration not stated),-2.08%
8,CCCOC(=O)C1C2C=CC(C3CC23)C1C(=O)OCC(=O)c1ccccc1 (configuration not stated),2.44%
9,Cc1ccc(NC(=O)Cc2sc(C)nc2-c2ccc(C)cc2)cc1,-0.58%
10,COc1ccc(CCNC(=O)COC(=O)CCC(=O)c2ccc(F)cc2)cc1,1.09%
11,COc1ccc(C(=O)NC(Oc2ccccc2)C(Cl)(Cl)Cl)cc1 (configuration not stated),46.8% (active)
12,CCOC(=O)N1CCC(NC(=O)c2cccn3c(=O)c4cc(Br)ccc4nc23)CC1,3.26%
13,CCC(C)(NC(=O)CNC(C)=O)C(=O)NC1CCCCC1 (configuration not stated),17.3% (active)
14,O=C(CSc1nnc(-c2ccc(OC(F)F)cc2)o1)NCc1cccs1,-1.34%
15,COc1cc(CNn2cn[nH]c2=S)cc(Cl)c1OCc1ccccc1,-2.33%
16,Oc1ccc(O)c(Cc2nc3ccccc3[nH]2)c1,14.4% (active)
17,CN1CCN(C(=S)Nc2ccccc2Cl)CC1,7.2%
18,Cc1ncc(S(=O)(=O)c2ccccc2)c(-c2ccccc2Cl)n1,4.86%
19,Cc1ccccc1C(=O)NNC(=S)NC(=O)c1cccnc1,4.43%
20,O=c1cc[nH]c2c(Cl)cccc12,17.7% (active)
21,CC1CN(c2ccc([N+](=O)[O-])c(NCCOc3ccccc3)c2)CCN1 (configuration not stated),1.45%
22,Cn1nccc1NC(=O)c1nccnc1C(=O)O,-4.84%
23,CNC(=O)c1nnsc1S(=O)(=O)c1ccc(Cl)cc1,11.5%
24,Cc1ccc(S(=O)(=O)Nn2c(O)c(C=C3N=c4ccccc4=N3)sc2=S)cc1,0.22%
25,O=C(COC(=O)c1c[nH]c(=O)[nH]c1=O)Nc1ccccc1,-4.87%
26,O=C(CSc1nnc(-c2ccncc2)n1Cc1ccco1)Nc1nc(-c2ccccc2)cs1,-0.09%
27,O=C(O)C(Cl)Cl,2.18%
